Source: PubChem (National Center for Advancing Translational Sciences (NCATS))
The list is not random: actives were taken first. Their share in the collection is about 6%.
D1 potentiator – potentiators of human D1 dopamine receptor; potentiation, % at 10 µM; hit rate 0.036% among 360,000; HEK293 TREx D1 cells, calcium flux, dopamine EC20 potentiation; in the data active = potentiation above about 30%; note: 0% is about no effect
DRD3 antagonist – blocks the human D3 dopamine receptor; hit rate 2.5% among 360,000; max response, negative = inhibition, %; P35462; D3R cells, DiscoveRx beta-arrestin luminescence, antagonist mode; active compounds read low; in the data active = max response below about -50%; inconclusive = no clear call, values can overlap the other calls; note: % is set by controls: 0 for no effect and ±100 for the full control effect
Target sequence (P35462 whole entry, looked up): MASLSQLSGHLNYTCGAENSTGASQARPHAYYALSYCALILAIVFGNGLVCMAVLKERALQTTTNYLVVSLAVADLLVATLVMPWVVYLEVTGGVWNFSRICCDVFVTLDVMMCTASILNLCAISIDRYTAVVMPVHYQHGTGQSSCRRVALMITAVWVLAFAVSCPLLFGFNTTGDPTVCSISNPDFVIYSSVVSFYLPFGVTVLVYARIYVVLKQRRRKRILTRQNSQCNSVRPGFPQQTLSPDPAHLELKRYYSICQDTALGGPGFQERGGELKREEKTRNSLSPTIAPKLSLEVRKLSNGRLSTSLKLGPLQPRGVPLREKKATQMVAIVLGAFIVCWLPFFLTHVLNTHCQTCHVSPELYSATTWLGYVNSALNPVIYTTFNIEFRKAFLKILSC
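Cells plated overnight at 1500 cells/well, then exposed to library compounds with dopamine controls for 90 minutes at 37 degrees C. DiscoveRx reagent added for 30–60 minutes at room temperature; luminescence read, quantitative HTS format.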
D3 ag – activates the human D3 dopamine receptor | P35462 | D3R DiscoveRx beta-arrestin cells, luminescence, 90 min | max activation, % | hit rate 0.58% among 410,000 | AID 652048; in the data active = max activation above about 30%; note: 0% is about no effect
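Agonist mode: compounds and dopamine controls were applied to plated cells for 90 min at 37 degrees C after an overnight attachment at 1500 cells/well. Luminescent read-out followed 30 - 60 minutes at room temperature with DiscoveRx detection reagent.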
BCR signal inh – inhibitors of chronic active B-cell receptor signaling; ABC-DLBCL IkBa-CBG/CBR reporter, luminescence ratio, 4 h; Potency, µM (series often up to 46.1 µM), for inactives: top-dose activity change, negative = inhibition, hits mostly inhibitors; hit rate 0.05% among 340,000; AID 493014; active = well fitted inhibition curve with a large enough effect in the signal ratio, with a control signal flat, not every such curve was filed as active; inconclusive = small, poorly fitted or top-dose-only effect, or effect the other way, or a change in a side signal; the % refers to the signal ratio;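 note: potency is the fitted concentration of half-maximal effect; plate controls were basal doxycycline-induced cells for no effect and cells given 10 µM MG132 for full effect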
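Cell line TMD8 (human ABC DLBCL), stably expressing tet-inducible CBG68-IkBa fusion and CBR; IMDM/0.5% FBS; cpd up to 46 uM; dox induction, 4 h, 37C/5% CO2; dual luminescence; green/red ratio; MG132 control.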
D1 antagonist – antagonists of human D1 dopamine receptor | HEK293 TREx D1 cells, calcium flux, dopamine EC80; active compounds read low | activity change, negative = inhibition, % at 10 µM | hit rate 3.2% among 360,000 | P21728; in the data active = activity change below about -30%; note: % is set by controls: 0 for no effect and ±100 for the full control effect
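Tetracycline-induced HEK293 Trex D1 cells, force-coupled to calcium, dye-loaded; compounds added and read 180 s, then EC80 dopamine added and calcium flux tracked kinetically another 180 s.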
D1 ag – human D1 receptor agonism; P21728; HEK293 T-REx D1 cells, calcium flux, agonist mode; activation, % at 2 µM; hit rate 1% among 360,000; AID 504660; in the data active = activation above about 30%; note: 0% is about no effect
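Tetracycline-induced HEK293 TREx D1 cells, force-coupled to calcium signalling, were dye-loaded with a no-wash calcium kit. Compound was pin-added after a 10 s baseline. Fluorescence was read kinetically at 1 cycle/s for 180 s, with calcium rises flagged as agonism.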
Active calls of the source: *; ! = not confirmed by another sample.

Results for CCOC(=O)CN[C@@H](C(=O)N1CC[C@H]1C(=O)NCc1ccc(/C(N)=N/O)cc1)C1CCCCC1 ?
D3 ag: 4

How did CNC(=O)COc1ncnc2sc(C)c(C)c12 do in these assays?
D1 potentiator: -1; DRD3 antagonist: 0; D3 ag: -12; BCR signal inh: -1%; D1 antagonist: 12; D1 ag: 1

What do the screens show for `O=S1(=O)N[C@H](Cc2ccccc2)COc2cccc(N3CCSCC3)c21`?
DRD3 antagonist: -18; D3 ag: 0

What do the screens show for `NC(c1csc(NC(=O)c2cccc(OC(F)(F)F)c2)n1)c1ccccc1Cl` (stereo not given)?
DRD3 antagonist: 13; D3 ag: -11

Results for CCOC(=O)C(C(=O)OCC)c1cc(Br)c2noc3c2c1C(=O)c1ccccc1-3 ?
D1 potentiator: 18; DRD3 antagonist: -102*; D3 ag: -19; BCR signal inh: inconclusive; D1 antagonist: 1; D1 ag: -1

How did COc1ccc(/C=C/CN2CCC(Oc3ccc(C(=O)N4CCCCC4)cc3)CC2)cc1 do in these assays?
D1 potentiator: 0; DRD3 antagonist: -21; D3 ag: -13; BCR signal inh: -10%; D1 antagonist: -22; D1 ag: 6

How did Cc1ccc(Cn2c(CN3CCC(C(=O)NCCc4ccccc4)CC3)cc3ccccc32)cc1 do in these assays?
D1 potentiator: -3; D3 ag: -12; BCR signal inh: 0%; D1 antagonist: 9; D1 ag: 43*

Results for CCOC(=O)c1c(S(=O)(=O)NCC(=O)N2CCN(c3ccccc3OC)CC2)c(C)n(C)c1C ?
D1 potentiator: 3; DRD3 antagonist: 7; D3 ag: 9; BCR signal inh: inconclusive; D1 antagonist: -32*!; D1 ag: 0

What do the screens show for `CN1CCN(CCCNC(=O)c2ccc(/C=C3/Sc4ccccc4N(Cc4cccc(Cl)c4)C3=O)cc2)CC1`?
D1 potentiator: -9; DRD3 antagonist: 32; D3 ag: -18; BCR signal inh: -24%; D1 antagonist: -21; D1 ag: 6

What do the screens show for `CC1CCN(c2ccc3c(c2)S(=O)(=O)c2cccc(C(=O)NCc4cccc(F)c4)c2C3=O)CC1`?
D1 potentiator: -4; DRD3 antagonist: 100; D3 ag: 106*; BCR signal inh: inconclusive; D1 antagonist: 13; D1 ag: 188*

How did Cc1ccc(NCc2nnc3n2CCCCC3)cc1Cl do in these assays?
D1 potentiator: -2; D3 ag: 2; D1 antagonist: -9; D1 ag: 1

How did C=CCSc1nnc(CC(OC)OC)n1-c1ccccc1 do in these assays?
D1 potentiator: 0; DRD3 antagonist: 8; D3 ag: 1; BCR signal inh: 13%; D1 antagonist: -37*; D1 ag: 8

Results for COCc1c(C(=O)N2CCN(c3ccccc3C)CC2)oc2ccccc12 ?
DRD3 antagonist: 0; D3 ag: -12; BCR signal inh: 0%

Results for CCCCOC(=O)c1ccc(Nc2nc3ccccc3c3nnc(C)n23)cc1 ?
D1 potentiator: -4; D3 ag: 11; D1 antagonist: -55*; D1 ag: 5

What do the screens show for `OCCNc1ncnc2c1cnn2Cc1ccccc1`?
D1 potentiator: -3; DRD3 antagonist: -12; D3 ag: -1; BCR signal inh: -3%; D1 antagonist: 9; D1 ag: 2

What do the screens show for `COc1cccc2c1cc1c(=O)n(CC(=O)N3CCC(C)CC3)nc(C)n12`?
D1 potentiator: -5; DRD3 antagonist: 1; D3 ag: 38*!; BCR signal inh: -19%; D1 antagonist: -3; D1 ag: 2

What do the screens show for `CCN(c1ccc(C)cc1C)S(=O)(=O)c1nnc(NC(=O)c2ccc(F)cc2)s1`?
D1 potentiator: -1; D3 ag: 9; D1 antagonist: 1; D1 ag: -1

What do the screens show for `COc1ccc([N+](=O)[O-])cc1C(=O)NC1CCN(Cc2ccccc2)CC1`?
DRD3 antagonist: -100*; D3 ag: -20

What do the screens show for `Cc1ccc(Nc2c(-c3ccccn3)nc3cc(C)ccn23)cc1`?
D1 potentiator: 0; DRD3 antagonist: -88*; D3 ag: -32; BCR signal inh: inconclusive; D1 antagonist: -8; D1 ag: 1

Results for CCOC(=O)CC(=O)CSc1nc(-c2cccnc2)ccc1C#N ?
D1 potentiator: -3; DRD3 antagonist: -16; D3 ag: -2; BCR signal inh: 7%; D1 antagonist: 2; D1 ag: 34*

How did Cc1nn(-c2nc3ccccc3s2)c(C)c1Oc1ccccc1O do in these assays?
D1 potentiator: -9; DRD3 antagonist: -28; D3 ag: -16; BCR signal inh: inconclusive; D1 antagonist: -60*; D1 ag: 25

What do the screens show for `Cc1ccc(C(=O)CC(=O)c2cccc(F)c2)c(O)c1`?
D1 potentiator: -3; DRD3 antagonist: -62*; D3 ag: -3; BCR signal inh: inconclusive; D1 antagonist: 5; D1 ag: 4

How did O=C(CSc1cccc[n+]1[O-])NCC1CCCCC1 do in these assays?
D1 potentiator: 1; DRD3 antagonist: 14; D3 ag: 3; BCR signal inh: 1%; D1 antagonist: -69*; D1 ag: 0

Results for Oc1ccc(C[C@H]2CN([C@@H](Cc3ccc(O)cc3)CN3CCC[C@@H]3CN3C(=S)NC[C@@H]3Cc3ccccc3)C(=S)N2CC2CCCCCC2)cc1 ?
DRD3 antagonist: -22; D3 ag: -10

What do the screens show for `CC(=O)N1CCOc2cc(S(=O)(=O)Nc3cccc(C(F)(F)F)c3)c(Cl)cc21`?
D1 potentiator: -1; D3 ag: -8; BCR signal inh: inconclusive; D1 antagonist: -24; D1 ag: 0

What do the screens show for `O=C1c2ccccc2C(=O)c2c1ccc1c(=O)n(-c3ccccc3)[nH]c21`?
D1 potentiator: -4; DRD3 antagonist: -18; D3 ag: -11; BCR signal inh: 10%; D1 antagonist: 2; D1 ag: -2

What do the screens show for `Cn1c(Cc2csc(N)n2)nnc1SCC(=O)NC1CCCCC1`?
D1 potentiator: 0; DRD3 antagonist: -57*; D3 ag: 9; BCR signal inh: 4%; D1 antagonist: -6; D1 ag: 2
